Experimental data reported in PubChem BioAssay (NCI).
The panel holds about 79,000 compounds, 15% with a hit somewhere; the sample as a whole holds those more often. Unmarked numbers belong to inactive results. Activity calls are given as the source filed them. No stated cut-off is given here; in the data, active means growth inhibition above about 70%; inactive means the rest.

Assays:
[1] = NCI Yeast Anticancer Drug Screen. Data for the rad50 strain (AID 155);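 further: 0% = growth of vehicle-only cultures of the same strain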; details: S. cerevisiae rad50 strain growth inhibition; at 50.0 µM; stronger effect = higher value
Summary of the method: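 DNA repair mutant yeast, compound exposure, growth read-out; inhibition is taken relative to vehicle.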

[2] = NCI Yeast Anticancer Drug Screen. Data for the mec2-1 strain (AID 157); details: S. cerevisiae mec2-1 strain, at 50.0 µM, stronger effect = higher value
Summary of the method: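 Using mec2-1 yeast: add compound, measure growth, express inhibition versus vehicle-treated cultures.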

[3] = NCI Yeast Anticancer Drug Screen. Data for the sgs1 mgt1 strain (AID 161);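 further: 0% = growth of cultures given vehicle only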; details: S. cerevisiae sgs1 mgt1 strain, at 50.0 µM, stronger effect = higher value
Summary of the method: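 Compounds are added to genetically altered yeast, and growth is compared with cultures given vehicle alone to give percent inhibition.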

[4] = NCI Yeast Anticancer Drug Screen. Data for the cln2 rad14 strain (AID 165);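 further: 0% = growth equal to vehicle treated cultures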; details: S. cerevisiae cln2 rad14 strain, at 50.0 µM, stronger effect = higher value
Summary of the method: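 Yeast strain cln2 rad14, bearing defects in cell cycle control and DNA repair, serves as the test system; values reflect growth inhibition compared with vehicle.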

[5] = NCI Yeast Anticancer Drug Screen. Data for the bub3 strain (AID 167); details: S. cerevisiae bub3 mutant strain, at 50.0 µM, stronger effect = higher value
Summary of the method: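 In this screen, a yeast mutant lacking normal mitotic checkpoint function is challenged with compound. Relative growth versus vehicle gives the inhibition value.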

[6] = NCI Yeast Anticancer Drug Screen. Data for the mlh1 rad18 strain (AID 175); details: S. cerevisiae mlh1 rad18 strain growth inhibition; at 50.0 µM; stronger effect = higher value
Summary of the method: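 Steps: expose repair-defective yeast to compound; measure growth; express inhibition against vehicle-treated controls.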

## Clc1ccc2c(c1)nc(-c1ccccn1)n2CCc1ccncc1
[1]
  growth inhibition: 3.75%
[2]
  growth inhibition: 0.05%
[3]
  growth inhibition: 2.4%
[4]
  growth inhibition: -16.4%
[5]
  growth inhibition: -13.4%
[6]
  growth inhibition: 13.8%

## COc1cc2c(cc1O)CN1Cc3cc(O)c(OC)cc3C2C1
[1]
  growth inhibition: -4.95%
[2]
  growth inhibition: 2.35%
[3]
  growth inhibition: -9.1%
[4]
  growth inhibition: -20.9%
[5]
  growth inhibition: -10%
[6]
  growth inhibition: 13.3%

## Cc1ccc(-c2c(C#N)c(-c3ccc(Cl)cc3)c(C#N)c(=O)n2NS(=O)(=O)c2ccc(C)cc2)cc1
[1]
  growth inhibition: 20.9%
[2]
  growth inhibition: 19.8%
[3]
  growth inhibition: 30.4%
[4]
  growth inhibition: 44.6%
[5]
  growth inhibition: 15.7%
[6]
  growth inhibition: 13.2%

## CCN(CC)CCC(=O)N1C/C(=C/c2ccccc2)C(=O)/C(=C\c2ccccc2)C1
[1]
  growth inhibition: 47.4%
[2]
  growth inhibition: 37.9%
[3]
  growth inhibition: 12.8%
[4]
  growth inhibition: 30.6%
[5]
  growth inhibition: 13.2%
[6]
  growth inhibition: 2.7%

## Cn1c(=O)c2ncn(CC(O)COc3ccccc3)c2n(C)c1=O (configuration not stated)
[1]
  growth inhibition: 2.15%
[2]
  growth inhibition: 3.1%
[3]
  growth inhibition: 11.8%
[4]
  growth inhibition: -2.8%
[5]
  growth inhibition: 25.9%
[6]
  growth inhibition: 16.3%

## COC(=O)CCSSCCC(=O)OC
[1]
  growth inhibition: 2.15%
[2]
  growth inhibition: -13.1%
[3]
  growth inhibition: -1.6%
[4]
  growth inhibition: -6.15%
[5]
  growth inhibition: -21.4%
[6]
  growth inhibition: 24.9%

## COC1OC(OC2OC=C3C(=O)OC4CC(C)C2C34)C(O)C(O)C1O (configuration not stated)
[1]
  growth inhibition: -17.1%
[2]
  growth inhibition: -34.2%
[3]
  growth inhibition: -18.7%
[4]
  growth inhibition: -14.3%
[5]
  growth inhibition: -33.4%
[6]
  growth inhibition: -29.1%

## Nc1ccccc1C(=O)CCc1c[nH]c2ccccc12
[1]
  growth inhibition: 5.05%
[2]
  growth inhibition: 9.05%
[3]
  growth inhibition: 7.6%
[4]
  growth inhibition: -42.4%
[5]
  growth inhibition: -12.1%
[6]
  growth inhibition: 12.3%

## CO[C@H]1C[C@H]2[C@@H]3CCC4=CC(=O)C=C[C@]4(C)[C@@]3(F)[C@@H](O)C[C@]2(C)[C@@]1(O)C(=O)COC(C)=O
[1]
  growth inhibition: 6.55%
[2]
  growth inhibition: -0.35%
[3]
  growth inhibition: 22.8%
[4]
  growth inhibition: 33.2%
[5]
  growth inhibition: 1.05%
[6]
  growth inhibition: -6.55%

## COc1c(OC2OC(CO)C(O)C(O)C2O)cc2occ(-c3ccc4c(c3)OCO4)c(=O)c2c1O (configuration not stated)
[1]
  growth inhibition: 23.6%
[2]
  growth inhibition: -9.7%
[3]
  growth inhibition: -10%
[4]
  growth inhibition: 4.6%
[5]
  growth inhibition: 12.1%
[6]
  growth inhibition: 18.6%

## c1c[nH]c(C2Nc3ccccc3CO2)c1 (configuration not stated)
[1]
  growth inhibition: -11.4%
[2]
  growth inhibition: -13.2%
[3]
  growth inhibition: -18.9%
[4]
  growth inhibition: -22.6%
[5]
  growth inhibition: 1.3%
[6]
  growth inhibition: 9.85%

## [Cl][Ge]([Cl])([c]1ccccc1)[c]1ccccc1
[1]
  growth inhibition: 29.1%
[2]
  growth inhibition: 20.9%
[3]
  growth inhibition: 29.1%
[4]
  growth inhibition: 12.8%
[5]
  growth inhibition: 43%
[6]
  growth inhibition: 29.1%

## CCCC(=O)Oc1ccc(C(=O)OC)cc1
[1]
  growth inhibition: 8.4%
[2]
  growth inhibition: -10.8%
[3]
  growth inhibition: -11.9%
[4]
  growth inhibition: -24.8%
[5]
  growth inhibition: -16.4%
[6]
  growth inhibition: 13.3%

## CCOC(=O)C1=NNC(=O)C1
[1]
  growth inhibition: 4.4%
[2]
  growth inhibition: -2.95%
[3]
  growth inhibition: 2.35%
[4]
  growth inhibition: 9.85%
[5]
  growth inhibition: -0.3%
[6]
  growth inhibition: 4.75%

## CC1CCC(=O)NCCCCC(=O)N1 (configuration not stated)
[1]
  growth inhibition: 22.9%
[2]
  growth inhibition: 1.85%
[3]
  growth inhibition: 25.3%
[4]
  growth inhibition: 15.6%
[5]
  growth inhibition: 3.45%
[6]
  growth inhibition: 26.6%

## CC(=O)Nc1ccn(C2OC(COC(C)=O)C(OC(C)=O)C(OC(C)=O)C2OC(C)=O)c(=O)n1 (configuration not stated)
[1]
  growth inhibition: 0.3%
[2]
  growth inhibition: -14.3%
[3]
  growth inhibition: 2.45%
[4]
  growth inhibition: -12.1%
[5]
  growth inhibition: -4.3%
[6]
  growth inhibition: 5.55%

## CSc1ccc(NC(=O)COc2ccccc2)cc1
[1]
  growth inhibition: 9.75%
[2]
  growth inhibition: 19.1%
[3]
  growth inhibition: 6.05%
[4]
  growth inhibition: -3.7%
[5]
  growth inhibition: 39.3%
[6]
  growth inhibition: 21.7%

## COc1ccc(C(CC(=O)c2ccccc2)SCCN2CCOCC2)cc1 (configuration not stated)
[1]
  growth inhibition: 4.25%
[2]
  growth inhibition: 0.85%
[3]
  growth inhibition: 5.2%
[4]
  growth inhibition: -43.6%
[5]
  growth inhibition: 53.5%
[6]
  growth inhibition: 3.6%

## OCC1C2C=CC(C3C=CC32)C1CO (configuration not stated)
[1]
  growth inhibition: 8.4%
[2]
  growth inhibition: -9.8%
[3]
  growth inhibition: -5.7%
[4]
  growth inhibition: -89.7%
[5]
  growth inhibition: -1.6%
[6]
  growth inhibition: 4.25%

## COC(=O)C1CC=CCCC1=O (configuration not stated)
[1]
  growth inhibition: -3.8%
[2]
  growth inhibition: -10.8%
[3]
  growth inhibition: 23.7%
[4]
  growth inhibition: 12.2%
[5]
  growth inhibition: 43.7%
[6]
  growth inhibition: 5.65%

## CC(C)NCC(=O)CCCBr
[1]
  growth inhibition: -5.15%
[2]
  growth inhibition: 0.85%
[3]
  growth inhibition: -3.8%
[4]
  growth inhibition: -23.1%
[5]
  growth inhibition: 5.45%
[6]
  growth inhibition: 10.8%

## CCCC(CCCC(=O)O)C(=O)O (configuration not stated)
[1]
  growth inhibition: -4%
[2]
  growth inhibition: -9.8%
[3]
  growth inhibition: 0.95%
[4]
  growth inhibition: -8.2%
[5]
  growth inhibition: 11.9%
[6]
  growth inhibition: 6.1%

## CCCCCCCC/C=C\CCCCCCCC(=O)O
[1]
  growth inhibition: 10.1%
[2]
  growth inhibition: -23.1%
[3]
  growth inhibition: -2.2%
[4]
  growth inhibition: -22.9%
[5]
  growth inhibition: -27.1%
[6]
  growth inhibition: -15.7%

## COc1cc(-c2ccc(Br)[nH]2)[nH]c1C=NCC(C)C
[1]
  growth inhibition: 78.5% (active)
[2]
  growth inhibition: 78.5% (active)
[3]
  growth inhibition: 78.8% (active)
[4]
  growth inhibition: 78.2% (active)
[5]
  growth inhibition: 69%
[6]
  growth inhibition: 86.7% (active)

## S=C1N=C(Cl)/C(=C\c2ccco2)N1
[1]
  growth inhibition: -4.55%
[2]
  growth inhibition: -18%
[3]
  growth inhibition: 12.1%
[4]
  growth inhibition: 4.2%
[5]
  growth inhibition: 15.9%
[6]
  growth inhibition: -20.6%

## CC(C)(C)c1cc2ccc(C(N)=O)cc2c(=O)[nH]1
[1]
  growth inhibition: -23.7%
[2]
  growth inhibition: -29.8%
[3]
  growth inhibition: -1.65%
[4]
  growth inhibition: 1.2%
[5]
  growth inhibition: -8.8%
[6]
  growth inhibition: -4.95%

## O=C(CC(=O)n1nc(-c2ccccc2)c(N=Nc2ccc(Cl)cc2)c1-c1ccccc1)Nc1ccc(Cl)cc1
[1]
  growth inhibition: -6.75%
[2]
  growth inhibition: -19.1%
[3]
  growth inhibition: -11.9%
[4]
  growth inhibition: -19.3%
[5]
  growth inhibition: -11.1%
[6]
  growth inhibition: -16.8%

## O=C(/C=C/c1ccccc1)[c-]1[c-][c-][c-][c-]1.[Fe].[c-]1[c-][c-][cH-][c-]1
[1]
  growth inhibition: 10.9%
[2]
  growth inhibition: 11.6%
[3]
  growth inhibition: 9.05%
[4]
  growth inhibition: 8.1%
[5]
  growth inhibition: 13.8%
[6]
  growth inhibition: 13.2%

## N#CCC(=O)N/N=C1\C(=O)N(c2ccc(Cl)cc2)C(=O)C(=O)C1c1nc2ccccc2o1 (configuration not stated)
[1]
  growth inhibition: 22.4%
[2]
  growth inhibition: -11.8%
[3]
  growth inhibition: 0.4%
[4]
  growth inhibition: 16.5%
[5]
  growth inhibition: 1.35%
[6]
  growth inhibition: 8.45%

## CNC(=S)NC(=S)N(C)C
[1]
  growth inhibition: -1.15%
[2]
  growth inhibition: -29.9%
[3]
  growth inhibition: 35.2%
[4]
  growth inhibition: -25.8%
[5]
  growth inhibition: -35.2%
[6]
  growth inhibition: 35.9%

## COc1cc(C(=O)c2cocc2C(=O)c2ccc3c(c2)OCO3)cc(OC)c1OC
[1]
  growth inhibition: -17.2%
[2]
  growth inhibition: -33.3%
[3]
  growth inhibition: -10.3%
[4]
  growth inhibition: -18.4%
[5]
  growth inhibition: -25.6%
[6]
  growth inhibition: -14.8%

## O=[N+]([O-])c1ccc(N=NNc2ccc([N+](=O)[O-])cc2)cc1
[1]
  growth inhibition: 4.5%
[2]
  growth inhibition: -13%
[3]
  growth inhibition: -2.05%
[4]
  growth inhibition: -38.1%
[5]
  growth inhibition: -2.95%
[6]
  growth inhibition: 5.4%

## CC1COC(c2ccc(Cl)cc2)O1 (configuration not stated)
[1]
  growth inhibition: 12.2%
[2]
  growth inhibition: 18.1%
[3]
  growth inhibition: 22%
[4]
  growth inhibition: 20.4%
[5]
  growth inhibition: -1.25%
[6]
  growth inhibition: 12.7%

## Cc1ccc2c(c1)Nc1ccccc1P2(=O)O
[1]
  growth inhibition: 7.8%
[2]
  growth inhibition: -3.15%
[3]
  growth inhibition: -40%
[4]
  growth inhibition: 37.6%
[5]
  growth inhibition: 14.3%
[6]
  growth inhibition: -15.4%

## CN1C[C@H]2[C@@H](C1=O)[C@H](c1ccc([N+](=O)[O-])cc1)ON2C
[1]
  growth inhibition: -50.5%
[2]
  growth inhibition: -72.5%
[3]
  growth inhibition: -39.7%
[4]
  growth inhibition: 14.9%
[5]
  growth inhibition: 1.2%
[6]
  growth inhibition: -33.8%

## N#Cc1ccc(NN=NCCOCCCl)cc1
[1]
  growth inhibition: 18.3%
[2]
  growth inhibition: 26.6%
[3]
  growth inhibition: 17.9%
[4]
  growth inhibition: 34.9%
[5]
  growth inhibition: 27.1%
[6]
  growth inhibition: 23.6%

## CC(=O)/C(=C/c1ccc(F)cc1)C(=O)CCN(C)C
[1]
  growth inhibition: 8.15%
[2]
  growth inhibition: 16.6%
[3]
  growth inhibition: 20.9%
[4]
  growth inhibition: 9.55%
[5]
  growth inhibition: -11.5%
[6]
  growth inhibition: -22.2%
